The targets below were run with CCc1cnn2c(NCc3ccc[n+]([O-])c3)cc(N3CCCC[C@H]3CCO)nc12 [dinaciclib] (assay: cell viability remaining relative to DMSO control; higher = less cytotoxic (more viable cells)). Details: 100 nM; 24 h.
Summary of the method: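 Remaining viability, expressed as a percentage of the DMSO control, compares luminescence in treated wells with that in DMSO-treated control wells. Solid tumour cell lines from commercial banks received 100 nM of the test compound for 24 hr, with final DMSO kept at ≤0.2%. Viability was read as ATP luminescence using CellTiter-Glo, and values are means from 2–6 plates run in triplicate wells.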

| Target | cell viability remaining [%] |
| --- | --- |
| H69 | 87.1 |
| H460 | 52.2 |
| LS1034 | 75 |
| OVCAR8 | 104 |
| CHL1 | 3.1 |
| HCC1806 | 60 |
| H1944 | 76.9 |
| RD | 41.1 |
| FADU | 31.8 |
| BXPC3 | 29.4 |
| CAL120 | 76.8 |
| CAL54 | 78.9 |
| HS578T | 69.3 |
| MG63 | 86.8 |
| SKBR3 | 51.1 |
| CAKI1 | 63.5 |
| SNB19 | 70.1 |

| Target | cell viability remaining [%] |
| --- | --- |
| HS294T | 52.6 |
| H508 | 75.7 |
| SW403 | 74.9 |
| TOV112D | 16 |
| COLO704 | 78.2 |
| G401 | 10.4 |
| MDAMB453 | 65.4 |
| SW837 | 79.8 |
| AZ521 | 56.1 |
| BT483 | 83.9 |
| HUPT4 | 9.8 |
| CCFSTTG1 | 70.6 |
| H747 | 73 |
| CFPAC1 | 85.5 |
| RKO | 49.6 |
| ASPC1 | 93.6 |
| COV434 | 7.7 |
